From PubChem BioAssay (EPA / NIEHS)
Calls of active or inactive are those of the source. Rule for the calls: active = hit-call score of the fitted dose curve at least 0.9, where 1 is the maximum; inactive = score below 0.9.

Experiments:
Conditions in all cases: mRNA level, 48 h; actives raise or lower the signal
[1] = read-out: growth arrest and DNA damage 45 (GADD45B), GADD45B (gene 4616); assay: LTEA_HepaRG_GADD45B: Life Technologies and Expression Analysis (LTEA) Assay for growth arrest and DNA damage 45 (GADD45B) using HepaRG (AID 2283461)
How it was run: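 Values are bidirectional concentration-response fits against 0.5% DMSO controls. Underlying data: qRT-PCR mRNA levels in human HepaRG liver cells treated 48 h in serum-free induction medium, eight concentrations topping at 100 uM.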

[2] = read-out: ABC Transporter (ABCC3), ABCC3 (gene 8714); assay: LTEA_HepaRG_ABCC3: Life Technologies and Expression Analysis (LTEA) Assay for ABC Transporter (ABCC3) using HepaRG (AID 2283462)
How it was run: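 Differentiated HepaRG liver cells receive test chemicals at eight concentrations (max 100 uM) for 48 h. Expression of ABCC3 is quantified by qRT-PCR against ACTB, GAPDH and POLR2A, and activity is fitted in both directions against the DMSO control.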

[3] = read-out: ABC Transporter (ABCB11), ABCB11 (gene 8647); assay: LTEA_HepaRG_ABCB11: Life Technologies and Expression Analysis (LTEA) Assay for ABC Transporter (ABCB11) using HepaRG (AID 2283463)
How it was run: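 ABCB11 transcript levels are read by Fluidigm TaqMan qRT-PCR after 48 h chemical treatment of human HepaRG cells. Concentrations span 100 uM downward in half-log steps with 0.5% DMSO; gain or loss is fitted against DMSO controls.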

[4] = read-out: ABC Transporter (ABCC2), ABCC2 (gene 1244); assay: LTEA_HepaRG_ABCC2: Life Technologies and Expression Analysis (LTEA) Assay for ABC Transporter (ABCC2) using HepaRG (AID 2283464)
How it was run: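 Gene expression of ABCC2 was determined by qRT-PCR in HepaRG cells exposed 48 h to chemicals (highest 100 uM, half-log dilutions). Activity was fitted in both directions relative to 0.5% DMSO vehicle.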

[5] = read-out: Broad substrate specificity ATP-binding cassette transporter ABCG2 (Homo sapiens) (UniProt Q9UNQ0); assay: LTEA_HepaRG_ABCG2: Life Technologies and Expression Analysis (LTEA) Assay for ABC Transporter (ABCG2) using HepaRG (AID 2283465)
How it was run: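 Read-out is ABCG2 mRNA induction or loss quantified by qRT-PCR after 48 h chemical treatment of human HepaRG cells, normalized to three housekeeping genes. Concentrations reached 100 uM top in half-log steps; fitting was bidirectional against 0.5% DMSO.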

[6] = read-out: Peroxisomal acyl-coenzyme A oxidase 1 (ACOX1) gene, ACOX1 (gene 51); assay: LTEA_HepaRG_ACOX1: Life Technologies and Expression Analysis (LTEA) Assay for Peroxisomal acyl-coenzyme A oxidase 1 (ACOX1) gene using HepaRG (AID 2283467)
How it was run: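 Measured by qRT-PCR against three housekeeping genes: ACOX1 transcript change in human HepaRG cells after 48 h dosing. Concentrations ran up to 100 uM in half-log steps. Curves were fitted bidirectionally relative to 0.5% DMSO.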

[7] = read-out: Alkaline Phosphatase, Placental (ALPP) gene, ALPP (gene 250); assay: LTEA_HepaRG_ALPP: Life Technologies and Expression Analysis (LTEA) Assay for Alkaline Phosphatase, Placental (ALPP) gene using HepaRG (AID 2283468)
How it was run: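 Expression of ALPP was quantified by qRT-PCR against three housekeeping genes in human HepaRG cultures treated for 48 h with an eight-point concentration series up to 100 uM. Activity in either direction was fitted relative to 0.5% DMSO.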

[8] = read-out: Bcl-2 (BAD) gene, BAD (gene 572); assay: LTEA_HepaRG_BAD: Life Technologies and Expression Analysis (LTEA) Assay for Bcl-2 (BAD) gene using HepaRG (AID 2283469)
How it was run: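 BAD transcript change, measured by qRT-PCR against three housekeeping genes and fitted in both directions relative to 0.5% DMSO, after 48 h chemical treatment of human HepaRG liver cells at concentrations up to 100 uM.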

[9] = read-out: adenosine kinase (ADK) gene, ADK (gene 132); assay: LTEA_HepaRG_ADK: Life Technologies and Expression Analysis (LTEA) Assay for adenosine kinase (ADK) gene using HepaRG (AID 2283471)
How it was run: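 Following 48 h exposure of HepaRG cells in 0.5% DMSO (top concentration 100 uM, duplicate wells), ADK mRNA induction or suppression was measured by qRT-PCR, normalised to ACTB/GAPDH/POLR2A, and fitted bidirectionally relative to vehicle.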

[10] = read-out: Alpha-fetoprotein (AFP) gene, AFP (gene 174); assay: LTEA_HepaRG_AFP: Life Technologies and Expression Analysis (LTEA) Assay for Alpha-fetoprotein (AFP) gene using HepaRG (AID 2283472)
How it was run: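 HepaRG, single lot; 48 h post-plating -> serum-free induction medium; cpd 8-pt, 100 uM top, half-log, 0.5% DMSO, duplicate, 48 h. RNA -> qRT-PCR AFP, norm ACTB/GAPDH/POLR2A. Bidirectional fit vs DMSO.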

BCL2L11 (gene 10018) = assay: LTEA_HepaRG_BCL2L11: Life Technologies and Expression Analysis (LTEA) Assay for Bcl-2 (BCL2L11) gene using HepaRG (AID 2283473)
How it was run: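 Cells were plated, cultured 48 h, switched to serum-free induction medium, then dosed in duplicate for 48 h at eight half-log concentrations up to 100 uM. Lysates underwent RNA isolation and TaqMan qRT-PCR; gain or loss versus DMSO was fitted.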

[11] = read-out: Apolipoprotein A-V (APOA5) gene, APOA5 (gene 116519); assay: LTEA_HepaRG_APOA5: Life Technologies and Expression Analysis (LTEA) Assay for Apolipoprotein A-V (APOA5) gene using HepaRG (AID 2283474)
How it was run: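 Human liver HepaRG cells are treated 48 h with test chemicals (100 uM top, half-log dilutions, 0.5% DMSO). APOA5 mRNA induction or loss is measured by qRT-PCR relative to vehicle.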

[12] = read-out: Apoptosis regulator Bcl-2 (Homo sapiens) (UniProt P10415); assay: LTEA_HepaRG_BCL2: Life Technologies and Expression Analysis (LTEA) Assay for Bcl-2 gene using HepaRG (AID 2283475)
How it was run: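 HepaRG, plated 48 h then switched to serum-free induction medium; dosed 48 h, 8 conc. (max 100 uM, half-log steps), duplicate, 0.5% DMSO. Lysis in RLT, RNA isolated, TaqMan qRT-PCR for BCL2; ACTB/GAPDH/POLR2A normalisation; bidirectional fit vs DMSO.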

Caspase-3 (Homo sapiens) = Caspase-3 (Homo sapiens) (UniProt P42574); assay: LTEA_HepaRG_CASP3: Life Technologies and Expression Analysis (LTEA) Assay for cysteine-aspartic acid protease (CASP3) using HepaRG (AID 2283477)
Caspase-3 (Homo sapiens), sequence (P42574 whole entry, looked up): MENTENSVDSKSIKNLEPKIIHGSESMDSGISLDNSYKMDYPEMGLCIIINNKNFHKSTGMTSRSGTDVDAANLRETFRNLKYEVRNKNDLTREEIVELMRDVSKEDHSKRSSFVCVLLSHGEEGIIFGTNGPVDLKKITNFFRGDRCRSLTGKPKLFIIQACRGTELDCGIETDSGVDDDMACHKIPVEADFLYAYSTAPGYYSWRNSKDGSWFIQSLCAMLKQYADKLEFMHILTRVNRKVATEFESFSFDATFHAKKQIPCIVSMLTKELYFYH
How it was run: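 In HepaRG liver cells dosed for 48 h at up to 100 uM (eight-point, duplicate), CASP3 expression changes are scored by qRT-PCR. Activity is fitted in both directions with 0.5% DMSO as baseline.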

[13] = read-out: Cytochrome P450 (CYP24A1), CYP24A1 (gene 1591); assay: LTEA_HepaRG_CYP24A1: Life Technologies and Expression Analysis (LTEA) Assay for Cytochrome P450 (CYP24A1) using HepaRG (AID 2283478)
How it was run: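 Human liver HepaRG cultures receive each chemical for 48 h across an eight-point half-log series topping at 100 uM in 0.5% DMSO. Induction or suppression of CYP24A1 mRNA is scored relative to vehicle after housekeeping-gene normalization.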

[14] = read-out: Cytochrome P450 (CYP1A2), CYP1A2 (gene 1544); assay: LTEA_HepaRG_CYP1A2: Life Technologies and Expression Analysis (LTEA) Assay for Cytochrome P450 (CYP1A2) using HepaRG (AID 2283479)
How it was run: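 Assesses CYP1A2 mRNA in human HepaRG liver cells after 48 h chemical exposure at up to 100 uM. Values come from qRT-PCR with bidirectional curve fitting relative to DMSO.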

[15] = read-out: cysteine-aspartic acid protease (CASP8), CASP8 (gene 841); assay: LTEA_HepaRG_CASP8: Life Technologies and Expression Analysis (LTEA) Assay for cysteine-aspartic acid protease (CASP8) using HepaRG (AID 2283480)
How it was run: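 HepaRG, 48 h exposure, duplicate wells; 8 conc, half-log from 100 uM, 0.5% DMSO. Serum-free induction medium. CASP8 mRNA by TaqMan qRT-PCR, norm. ACTB/GAPDH/POLR2A; gain/loss fitted vs DMSO.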

[16] = read-out: Bcl-2 (BID) gene, BID (gene 637); assay: LTEA_HepaRG_BID: Life Technologies and Expression Analysis (LTEA) Assay for Bcl-2 (BID) gene using HepaRG (AID 2283476)
How it was run: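 Transcript levels of BID, measured by qRT-PCR and normalized to three housekeeping genes, were fitted bidirectionally against DMSO controls. Cells were HepaRG, dosed 48 h at up to 100 uM.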

[17] = read-out: ATP-citrate lyase (ACLY), ACLY (gene 47); assay: LTEA_HepaRG_ACLY: Life Technologies and Expression Analysis (LTEA) Assay for ATP-citrate lyase (ACLY) using HepaRG (AID 2283466)
How it was run: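 HepaRG, 48 h exposure, 8-pt half-log dilutions (top 100 uM), 0.5% DMSO. Readout: ACLY mRNA, TaqMan qRT-PCR, housekeeping-normalized (ACTB/GAPDH/POLR2A). Bidirectional curve fit vs DMSO.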

[18] = read-out: Bcl-2 (BAX) gene, BAX (gene 581); assay: LTEA_HepaRG_BAX: Life Technologies and Expression Analysis (LTEA) Assay for Bcl-2 (BAX) gene using HepaRG (AID 2283470)
How it was run: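 HepaRG (human liver), 48 h exposure, duplicate wells. 8-pt curve, half-log from 100 uM, 0.5% DMSO. BAX transcript by TaqMan qRT-PCR; ACTB/GAPDH/POLR2A normalization; gain or loss vs DMSO baseline.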

Measured: AC50

Broad substrate specificity ATP-binding cassette transporter ABCG2 (Homo sapiens), sequence (Q9UNQ0 whole entry, looked up): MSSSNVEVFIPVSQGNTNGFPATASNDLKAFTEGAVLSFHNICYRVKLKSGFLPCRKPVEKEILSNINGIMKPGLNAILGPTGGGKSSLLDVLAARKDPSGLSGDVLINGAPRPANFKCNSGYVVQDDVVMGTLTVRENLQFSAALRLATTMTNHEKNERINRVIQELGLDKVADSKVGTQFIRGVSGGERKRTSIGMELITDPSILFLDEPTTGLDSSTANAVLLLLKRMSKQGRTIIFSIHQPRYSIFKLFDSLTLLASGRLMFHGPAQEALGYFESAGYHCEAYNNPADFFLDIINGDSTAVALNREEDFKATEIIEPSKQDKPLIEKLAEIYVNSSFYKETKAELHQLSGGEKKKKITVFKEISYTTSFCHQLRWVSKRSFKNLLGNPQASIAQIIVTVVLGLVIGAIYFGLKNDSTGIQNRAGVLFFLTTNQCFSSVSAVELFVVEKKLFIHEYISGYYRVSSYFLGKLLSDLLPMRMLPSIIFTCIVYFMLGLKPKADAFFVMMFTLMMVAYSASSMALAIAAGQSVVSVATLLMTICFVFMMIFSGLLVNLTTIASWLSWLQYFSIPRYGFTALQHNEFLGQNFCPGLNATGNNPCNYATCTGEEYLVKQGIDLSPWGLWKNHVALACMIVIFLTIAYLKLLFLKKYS
Apoptosis regulator Bcl-2 (Homo sapiens), sequence (P10415 whole entry, looked up): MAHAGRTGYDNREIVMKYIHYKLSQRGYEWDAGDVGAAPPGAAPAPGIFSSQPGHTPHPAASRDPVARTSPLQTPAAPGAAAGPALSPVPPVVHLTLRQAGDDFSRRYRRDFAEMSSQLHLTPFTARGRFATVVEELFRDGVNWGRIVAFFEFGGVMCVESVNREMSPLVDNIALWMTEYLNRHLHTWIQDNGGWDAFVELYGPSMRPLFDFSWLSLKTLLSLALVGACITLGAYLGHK

Cc1ccc2ncccc2c1
inactive: [1] | [2] | [3] | [4] | [5] | [6] | [7] | [8] | [9] | [10] | BCL2L11 (gene 10018) | [11] | [12] | Caspase-3 (Homo sapiens) | [13] | [14] | [15]

CC(C)c1ccc(C(=O)N=C(N)N)cc1S(C)(=O)=O
inactive: [1] | [2] | [13]
active: [3] 392 nM | [4] 14000 nM | [5] 681 nM | [6] 7390 nM | [7] 590 nM | [8] 407 nM | [9] 418 nM | [10] 350 nM | BCL2L11 (gene 10018) 397 nM | [11] 302 nM | [12] 558 nM | [16] 367 nM | Caspase-3 (Homo sapiens) 383 nM | [14] 452 nM | [15] 409 nM

COCCOCCOC
inactive: [2] | [4] | [17] | [7] | [18] | BCL2L11 (gene 10018) | [11]
active: [3] 922 nM | [5] 1370 nM | [6] 9920 nM | [8] 1390 nM | [9] 2170 nM | [10] 517 nM | [12] 723 nM | [16] 1050 nM | Caspase-3 (Homo sapiens) 423 nM | [13] 388 nM | [14] 950 nM | [15] 1570 nM

NCCO
inactive: [1] | [2] | [3] | [4] | [5] | [6] | [7] | [8] | [9] | [10] | BCL2L11 (gene 10018) | [11] | [12] | Caspase-3 (Homo sapiens) | [13] | [14] | [15]
